# Laboratory results as given in PubChem BioAssay AID720664 (National Center for Advancing Translational Sciences (NCATS), 2013).
# Results filed as inconclusive are left out. Unmarked numbers belong to inactive results. Calls of active or inactive are those of the source. Calls follow the shape of the dose curve; as a rule, active = well fitted inhibition curve with a large enough effect; inconclusive = small, poorly fitted or top-dose-only effect; inactive = flat fitted curve, though single readings scatter.
# Target: Galactokinase (Homo sapiens) (UniProt P51570)
# Sequence (P51570 whole entry, looked up): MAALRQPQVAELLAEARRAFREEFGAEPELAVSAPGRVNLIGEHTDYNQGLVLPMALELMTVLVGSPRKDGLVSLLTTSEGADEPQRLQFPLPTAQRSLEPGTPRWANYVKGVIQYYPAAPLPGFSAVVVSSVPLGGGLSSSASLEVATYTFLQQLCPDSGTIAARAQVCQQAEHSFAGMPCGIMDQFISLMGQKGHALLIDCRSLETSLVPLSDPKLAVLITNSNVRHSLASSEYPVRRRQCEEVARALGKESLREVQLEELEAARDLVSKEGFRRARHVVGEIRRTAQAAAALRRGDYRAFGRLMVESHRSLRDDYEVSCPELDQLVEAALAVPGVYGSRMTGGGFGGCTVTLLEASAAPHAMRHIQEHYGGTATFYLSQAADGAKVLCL
# Assay: qHTS for Inhibitors of Human Galactokinase (GALK): SAR round 3
# Details: ADP detection luminescence, 1 h; series mostly up to 57.5 µM; activity change, negative = inhibition: at the top concentration
# From the text: Inherited deficiency of galactose-1-phosphate uridyltransferase (GALT) can result in a potentially lethal disorder called Classic Galactosemia (OMIM 230400). Several lines of evidence indicate that an elevated level of galactose-1-phosphate (gal-1-p), the product of galactokinase (GALK), is a major, if not sole, pathogenic mechanism in patients with classic galactosemia. Therefore, finding inhibitors of GALK is a potential novel therapy for this inherent metabolic disease and is the long term goal of this project. Active compounds observed in the qHTS GALK assay (AID: 1868) were cherry picked and re-screened for validation. GALK (provided by Kent Lai) was assayed using ATP and D-(+)-Galactose (Sigma-Aldrich cat# G0750) as substrates. Promega ADP-Glo technology was used to detect the ADP product formed after the kinase reaction. Kinase reactions with and without GALK were used as negative and positive controls together with Protein Tyrosine Phosphatase CD45 inhibitor (EMD Bioscience cat# 540215) which is shown to inhibit GALK activity. Decrease in activity corresponds to inhibition of the enzyme, the desired outcome for this assay. NIH Molecular Libraries Probe Production Network [MLPCN] NIH Chemical Genomics Center [NCGC] Grant: MH085689-01 PI Name: Kent Lai, University of Utah
# Three uL/well of ATP-buffer solution (35 uM ATP, 20mM HEPES pH8.0, 5 mM MgCl2, 60 mM NaCl, 1 mM DTT, 0.01% BSA final concentration) was dispensed into 1536-well, assay plates (Greiner, solid white medium-binding plates) with Aurora Discovery BioRAPTR Flying Reagent Dispenser (FRD; Beckton-Dickenson). Compound and control solution (23 nL) was transferred to the assay plate using the Kalypsys 1536-pin tool apparatus. One uL/well GALK-galactose solution (5 nM GALK, 100 uM galactose, 20 mM HEPES pH8.0, 5 mM MgCl2, 60 mM NaCl, 1 mM DTT, 0.01% BSA final concentration) was then added using the FRD yielding a total kinase reaction volume of 4 uL/ well. After 1 hour of room temperature incubation, 4 uL Kinase-Glo Plus reagent was added for a final assay volume of 8 uL/well. Luminescence was detected with the ViewLux plate reader (Perkin Elmer, Waltham, MA) after 2 min incubation using a 1 sec exposure time and 2x binning.
SMILES,"activity change, negative = inhibition",Potency
CC1=C(C(=O)Nc2nccs2)C(c2ccccc2Br)N=C(Nc2nc3ccccc3o2)N1 (centres undefined),-26.6%,–
Cn1cc(Br)c(C2N=C(Nc3nc4ccccc4o3)NC3=C2C(=O)CCC3)n1 (centres undefined),–,9.68 µM (active)
Cc1ccc2nc(NC3=NC(c4[nH]ncc4Cl)C4=C(CCCC4=O)N3)oc2c1 (centres undefined),13.9%,–
CC(=O)Nc1ncc(S(=O)(=O)N2CCOCC2)s1,-1.9%,–
CC1=C(C(=O)Nc2nncs2)C(c2nn(C)cc2Cl)N=C(Nc2nc3ccccc3o2)N1 (centres undefined),–,17.2 µM (active)
O=C1CCCC2=C1C(c1[nH]ncc1Cl)N=C(Nc1nc3ccc(F)cc3o1)N2 (centres undefined),0.665%,–
Cn1cc(Cl)c(C2N=C(Nc3nc4ccccc4o3)NC3=C2C(=O)CCC3)n1 (centres undefined),–,12.2 µM (active)
CCCc1ccc(NC(=O)c2ccc3c(c2)NC(=O)CS3)cc1,3.14%,–
Cc1cccc2nc(NC3=NC(c4[nH]ncc4Cl)C4=C(CCCC4=O)N3)oc12 (centres undefined),-0.192%,–
